Laboratory results published in PubChem BioAssay (NCATS).
Values without a mark were called inactive. Inconclusive results are not listed. Where a call stands in place of a potency, no number is given. Activity calls are given as the source filed them. Calls follow the shape of the dose curve; as a rule, active = well fitted curve in the direction sought with a large enough effect; inconclusive = small, poorly fitted or top-dose-only effect, or another doubt; inactive = no such curve, though single readings can be large; an effect the other way counts as inactive or inconclusive. Where a SMILES comes first, the peptide text is derived from it.

Assays:
[1] = biological target: Glutathione peroxidase 1 (Homo sapiens) (UniProt P07203); test: Primary qHTS Assay for Inhibitors of Recombinant Selenoprotein Glutathione Peroxidase 1 (GPX1) (AID 1845191); also: nearly all actives have a fitted effect of over 65% in size
Method in brief: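 GR-coupled readout: NADPH consumption tracked by fluorescence, ex 340/em 450 nm, at t=0 and after 15 min at RT. Final mix 10 nM GPX1, 1 mM GSH, 0.5 mM CHP, 0.5 mM NADPH, 100 nM GR, 0.01% BSA, following 30 min enzyme–compound preincubation.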

[2] = biological target: Phospholipid hydroperoxide glutathione peroxidase GPX4 (Homo sapiens) (UniProt P36969); test: Primary qHTS Assay for Inhibitors of Recombinant Selenoprotein Glutathione Peroxidase 4 (GPX4) (AID 1845192); also: series mostly up to about 50 µM; nearly all actives have a fitted effect of over 65% in size
Method in brief: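 Steps: GPX4 plus compound, 30 min RT; add GR/GSH/NADPH master mix; start with cumene hydroperoxide; read 340/450 nm fluorescence at 0 and 15 min. Finals were 200 nM GPX4, 1 mM GSH, 0.5 mM CHP, 0.5 mM NADPH, 100 nM GR.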

[3] = biological target: Luciferin 4-monooxygenase (Photinus pyralis) (UniProt P08659); test: Primary firefly luciferase (FLuc) qHTS assay for identification of artifact compounds. (AID 1845220); also: nearly all actives have a fitted effect of over 60% in size; also: potency is read from the fitted curve at half-maximal effect; as to activity change, negative = inhibition: series mostly up to about 54 µM
Method in brief: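 Enzymatic FLuc inhibition assay: compounds pre-exposed to luciferin/ATP (10 uM each) for 15 min, then purified P. pyralis enzyme at 10 nM added. Read-out: luminescence at 5 min.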

[4] = Primary fluorescence-based thiol-reactive (MSTI) qHTS assay for identification of artifact compounds. (AID 1845221); also: nearly all actives have a fitted effect of over 65% in size; also: potency is read from the fitted curve at half-maximal effect;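 as to activity change, negative = thiol reactive: series mostly up to about 54 µM; thiol-reactive compounds lower the probe fluorescence signal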
Method in brief: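 MSTI probe at 4 uM final in 2% DMSO/PBS pH 7.4; compounds, 1 h at room temperature in dark. Fluorescence Ex/Em 525/598 nm, normalised to Acetyl-MSTI and MSTI, fitted to 4-parameter Hill.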

[5] = test system: Nanoluciferase (engineered Oplophorus gracilirostris luciferase); test: Primary Nanoluciferase (NLuc) qHTS assay for identification of artifact compounds. (AID 1845222);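 also: NLuc secreted into diluted conditioned medium of S16 cells; series mostly up to about 54 µM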
Method in brief: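 S16 cell supernatant NLuc, 1:55; cpds qHTS; 15 min RT dark; Nano-Glo substrate 1:100, 5 min; luminescence; Hill fit of % inhibition.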

Sequence of Phospholipid hydroperoxide glutathione peroxidase GPX4 (Homo sapiens) (P36969 whole entry, looked up): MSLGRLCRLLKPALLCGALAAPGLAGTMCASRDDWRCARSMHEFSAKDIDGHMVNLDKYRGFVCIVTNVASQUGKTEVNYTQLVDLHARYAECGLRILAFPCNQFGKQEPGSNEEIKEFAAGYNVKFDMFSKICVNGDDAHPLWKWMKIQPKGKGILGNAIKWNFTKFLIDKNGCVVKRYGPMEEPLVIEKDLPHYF
Sequence of Glutathione peroxidase 1 (Homo sapiens) (P07203 whole entry, looked up): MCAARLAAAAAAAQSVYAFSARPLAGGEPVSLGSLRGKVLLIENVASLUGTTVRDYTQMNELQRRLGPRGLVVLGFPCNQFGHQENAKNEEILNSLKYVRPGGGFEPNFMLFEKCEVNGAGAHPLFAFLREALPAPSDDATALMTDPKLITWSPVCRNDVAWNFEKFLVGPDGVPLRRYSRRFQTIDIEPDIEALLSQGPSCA

Row | Compound | Potency [1] | Potency [2] | Potency [3] | Potency [4] | Potency [5] | activity change, negative = inhibition [3] | activity change, negative = thiol reactive [4] | activity, negative = inhibition [5] | outcome [3]
1 | C=C(COC(=O)CC(C)C)C1Cc2cc(C(C)=O)ccc2O1 (stereo not drawn) | inactive | inactive | inactive | inactive | inactive |  |  |  | 
2 | CC(=O)OC1CC(=O)C2(C)C3CC4=C(OC(C)CC4=O)OC3(C)CCC2C1(C)C (stereo not drawn) | inactive | inactive | inactive | 11.6 µM (active) | inactive |  |  |  | 
3 | CC1=C2C[C@@]3(C)[C@@H](CCC[C@@H]3C)C[C@@]2(O)OC1=O | inactive | inactive | inactive | inactive | inactive |  |  |  | 
4 | CO[C@H]1c2cc(C(C)C)c(O)c(O)c2[C@@]23CCCC(C)(C)C2[C@@H]1OC3=O (stereo partly drawn) | inactive | inactive | inactive | 1.47 µM (active) | inactive |  |  |  | 
5 | O=C(O)C(Cc1ccccc1)NC(=O)C1CCCN1 (stereo not drawn) (H-Pro-Phe-OH; configuration not given here) | inactive | inactive | inactive | inactive | inactive |  |  |  | 
6 | C=CC(C)(C)C12Nc3c(ccc4c3OC(C)(C)C=C4)C1(O)CC1C(=O)N3CCCC3C(=O)N12 (stereo not drawn) | inactive | inactive | inactive | inactive | inactive |  |  |  | 
7 | COc1ccc(OC)c(C2C(C#N)=C(N)Oc3n[nH]c(-c4ccc5ccccc5c4)c32)c1 (stereo not drawn) | inactive | inactive | inactive | inactive |  |  |  |  | 
8 | C=C1C(=O)O[C@@H]2CC(C)=C([C@@H](C)CCCOC(C)=O)[C@@H](O)[C@H]12 | inactive | inactive | inactive | 16.5 µM (active) | inactive |  |  |  | 
9 | O=C(NCC(=O)N1CCCC1)Nc1ccc2ccccc2c1 | inactive | inactive | inactive | inactive | inactive |  |  |  | 
10 | O=C(OC[C@H]1O[C@@H](Oc2ccccc2CO)[C@H](O)[C@@H](O)[C@@H]1O)c1ccccc1 | inactive | inactive | inactive | 10.4 µM (active) | inactive |  |  |  | 
11 | Cc1ccc(-c2c(-c3nn(C)c4ncnc(N5CC[C@H](N6CCCCC6)C5)c34)cnn2C)cc1 | inactive | inactive | inactive | inactive | inactive |  |  |  | 
12 | CC1(C)C[C@H]2C=C(C=O)[C@]3(C(=O)O)C[C@]3(C)[C@H]2C1 | inactive | inactive | inactive | 11.9 µM (active) | inactive |  |  |  | 
13 | CC1(C)CC[C@]2(C(=O)O)CC[C@]3(C)C(=CCC4[C@@]5(C)CC[C@H](O[C@@H]6O[C@H](C(=O)O)[C@@H](O)[C@H](O[C@@H]7O[C@H](CO)[C@H](O)[C@H](O)[C@H]7O)[C@H]6O[C@@H]6O[C@H](CO)[C@@H](O)[C@H](O)[C@H]6O)C(C)(C)C5CC[C@]43C)[C@@H]2C1 (stereo partly drawn) | inactive | inactive |  |  |  | -14.9% [at 6.45 µM] | 227% [at 6.41 µM] | -1.21% [at 6.45 µM] | 
14 | COc1cccc(CNc2ccc(S(=O)(=O)Nc3nc4ccccc4s3)cc2)c1O | inactive | inactive | inactive | inactive | inactive |  |  |  | 
15 | CC(=O)O[C@@H]1C=C2[C@H](CC[C@@]3(C)[C@@]2(O)CC[C@H]2Cc4c([nH]c5ccccc45)[C@@]23C)O[C@@H]1C(C)(C)O | inactive | inactive | inactive | 4.12 µM (active) | inactive |  |  |  | 
16 | COc1cccc(OC)c1-c1ccc(C[C@H](NC(=O)c2c(Cl)cccc2Cl)C(=O)O)cc1 | inactive | inactive | inactive | inactive |  |  |  |  | 
17 | C[C@@H]1O[C@@H](O[C@H]2[C@H](O[C@H]3[C@H](O[C@H]4CC[C@@]5(C)C(CC[C@]6(C)C5CC=C5[C@@H]7CC(C)(C)CC(=O)[C@]7(C)CC[C@]56C)[C@@]4(C)CO)O[C@H](C(=O)O)[C@@H](O)[C@@H]3O)O[C@H](CO)[C@H](O)[C@@H]2O)[C@H](O)[C@H](O)[C@H]1O (stereo partly drawn) | inactive | inactive |  |  |  |  | 40% [at 11.5 µM] | -0.78% [at 11.6 µM] | inactive [at 11.6 µM]
18 | C/C=C/C=C/C(O)=C1/C(=O)[C@]2(C)C(=O)[C@@](C)(O)[C@H]1[C@H]([C@@]1(C)OC(=O)C(C)=C1O)[C@H]2C(=O)CC/C=C/C | inactive | inactive | inactive | 4.12 µM (active) | inactive |  |  |  | 
19 | CCCC1=CC2=C(CO1)C(=O)C(C)(O)C(OC(=O)c1c(C)cc(OC)cc1O)C2 (stereo not drawn) | inactive | inactive | inactive | inactive | inactive |  |  |  | 
20 | O=C(/C=C/C=C/c1ccc2c(c1)OCO2)N1CCCCC1 | inactive | inactive | 10.7 µM (active) | inactive | inactive |  |  |  | 
